Measurements: the supplement of paper PMC8877412
Counter-ions that a name gives are not always drawn. ± gives the uncertainty stated by the source.

These compounds were tested on NCC-PMP1-C1 (assay: cell viability relative to DMSO control; higher = less growth inhibition). Conditions: 10 µM; 72 h.
Method: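 NCC-PMP1-C1 pseudomyxoma peritonei cells were seeded in 384-well plates coated with Matrigel and MEF (1e4 cells). Viability was read after 72 h by CCK-8 and expressed as % of the DMSO control, mean ± SD of duplicates.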

Going from `CCN(CC)CCNC(=O)c1c(C)[nH]c(/C=C2\C(=O)Nc3ccc(F)cc32)c1C` [Sunitinib] to `CC1=C(CC(=O)O)c2cc(F)ccc2/C1=C\c1ccc([S+](C)[O-])cc1` (stereo not given) [Sulindac], the cell viability rises from 35.5 ± 3.6% to 111 ± 29%.

Compared with `CC/C(=C(/CC)c1ccc(O)cc1)c1ccc(O)cc1` [Diethylstilbestrol], `O=c1c(-c2ccc(O)cc2)coc2cc(O)cc(O)c12` [Genistein] is lower in cell viability: 121.2 ± 0.53% for the first, 100 ± 2.1% for the second.

`CCCCNC(=O)NS(=O)(=O)c1ccc(C)cc1` [Tolbutamide] and `Cc1ccc(S(=O)(=O)Nc2nc3ccccc3nc2Nc2ccc3nsnc3c2)cc1` [XL147 analog] are within error of each other in cell viability: 96.4 ± 6.1% for the first, 96.2 ± 9% for the second.

`Cc1nc(Nc2ncc(C(=O)Nc3c(C)cccc3Cl)s2)cc(N2CCN(CCO)CC2)n1` [Dasatinib Monohydrate] and `CN1CCN(CCOc2cc(OC3CCOCC3)c3c(Nc4c(Cl)ccc5c4OCO5)ncnc3c2)CC1` [Saracatinib (AZD0530)] are within error of each other in cell viability: 41.1 ± 8.4% for the first, 49.7 ± 2% for the second.

First: CCCCNc1ncc(-c2ccc(CN3CCOCC3)cn2)c(NC2CCC(O)CC2)n1 (stereo not given)
Second: COc1cc(N2CCC(N3CCN(C)CC3)CC2)ccc1Nc1ncc(Cl)c(Nc2ccccc2S(=O)(=O)C(C)C)n1
The cell viability of the first is higher: 43.4 ± 2% for the first, 38.3 ± 2.1% for the second.

Compared with `CC(C)(OCc1nn(Cc2ccccc2)c2ccccc12)C(=O)O` [Bindarit], `O=C(O)CCCN1CCC(O[C@@H](c2ccc(Cl)cc2)c2ccccn2)CC1` [Bepotastine Besilate] is lower in cell viability: 104 ± 7.1% for the first, 2.73 ± 16% for the second.

`Nc1nc(Cl)nc2c1ncn2[C@@H]1O[C@H](CO)[C@@H](O)[C@@H]1F` [Clofarabine] and `Nc1nc(F)nc2c1ncn2[C@@H]1O[C@H](CO)[C@@H](O)[C@@H]1O` [Fludarabine] are within error of each other in cell viability: 112 ± 5.7% for the first, 114 ± 29% for the second.

Going from `COc1ccc2c(c1OC)C(=O)O[C@@H]2[C@H]1c2c(cc3c(c2OC)OCO3)CCN1C` [Noscapine HCl] to `COc1cc2c(cc1O)CCN[C@]21CS[C@@H]2c3c(OC(C)=O)c(C)c4c(c3[C@H](COC1=O)N1[C@@H]2[C@H]2c3c(cc(C)c(OC)c3O)C[C@@H]([C@@H]1O)N2C)OCO4` [Trabectedin], the cell viability falls from 90.5 ± 4.2% to -0.842 ± 0.95%.

First: C#Cc1cccc(Nc2ncnc3cc(OCCOC)c(OCCOC)cc23)c1 [Erlotinib HCl (OSI-744)]
Second: COc1cc(OC)cc(N(CCNC(C)C)c2ccc3ncc(-c4cnn(C)c4)nc3c2)c1 [Erdafitinib]
The cell viability of the first is higher: 74.6 ± 2.7% for the first, 59.1 ± 2.4% for the second.

`O=NN(CCCl)C(=O)NC1CCCCC1` [Lomustine] and `CC(=O)OCC(=O)[C@@]1(O)CC[C@H]2[C@@H]3CCC4=CC(=O)CC[C@]4(C)[C@H]3C(=O)C[C@@]21C` [Cortisone acetate] are within error of each other in cell viability: 105 ± 11% for the first, 114 ± 4.4% for the second.

Going from `CCC[C@@H]1C[C@@H](C(=O)N[C@@H]([C@H]2O[C@H](SC)[C@H](O)[C@@H](O)[C@H]2O)[C@@H](C)O)N(C)C1` [Lincomycin HCl] to `O=C(O)C1=CO[C@@H](O[C@@H]2O[C@H](CO)[C@@H](O)[C@H](O)[C@H]2O)[C@@H]2C(CO)=CC[C@H]12` [Geniposidic acid], the cell viability rises from 74.4 ± 15% to 97.1 ± 2.2%.

Going from `CC[C@H]1OC(=O)[C@H](C)[C@@H](O[C@H]2C[C@@](C)(OC)[C@@H](O)[C@H](C)O2)[C@H](C)[C@@H](O[C@@H]2O[C@H](C)C[C@H](N(C)C)[C@H]2O)[C@](C)(O)C[C@@H](C)CN(C)[C@H](C)[C@@H](O)[C@]1(C)O` [Azithromycin] to `CO[C@H](C(=O)[C@@H](O)[C@@H](C)O)[C@@H]1Cc2cc3cc(O[C@H]4C[C@@H](O[C@H]5C[C@@H](O)[C@H](O)[C@@H](C)O5)[C@H](O)[C@@H](C)O4)c(C)c(O)c3c(O)c2C(=O)[C@H]1O[C@H]1C[C@@H](O[C@H]2C[C@@H](O[C@H]3C[C@](C)(O)[C@H](O)[C@@H](C)O3)[C@H](O)[C@@H](C)O2)[C@H](O)[C@@H](C)O1` [Mithramycin A], the cell viability falls from 123 ± 2.7% to 7.11 ± 5.3%.

`N=C(N)NC(=N)N1CCOCC1` [Moroxydine HCl] and `Nc1ncn([C@H]2C[C@H](O)[C@@H](CO)O2)c(=O)n1` [Decitabine] are within error of each other in cell viability: 104 ± 11% for the first, 95.2 ± 0.53% for the second.

First: COC(=O)C1=C(C#N)NC(C)=C(C(=O)OC(C)C)C1c1cccc([N+](=O)[O-])c1 (stereo not given) [Nilvadipine]
Second: COc1cccc2c1C(=O)c1c(O)c3c(c(O)c1C2=O)C[C@@](O)(C(=O)CO)C[C@@H]3O[C@H]1C[C@H](N)[C@H](O)[C@H](C)O1 [Doxorubicin (Adriamycin)]
The cell viability of the first is higher: 82.8 ± 3.3% for the first, 3.06 ± 0.067% for the second.

Going from `Clc1ccc(C(c2ccccc2Cl)C(Cl)Cl)cc1` (stereo not given) [Mitotane] to `Clc1ccc(Nc2nnc(Cc3ccncc3)c3ccccc23)cc1` [Vatalanib (PTK787) 2HCl], the cell viability falls from 106.8 ± 1% to 84.5 ± 1.8%.

`CN(C)/N=N/c1[nH]cnc1C(N)=O` [Dacarbazine] and `CN(Cc1cnc2nc(N)nc(N)c2n1)c1ccc(C(=O)N[C@@H](CCC(=O)O)C(=O)O)cc1` [Methotrexate] are within error of each other in cell viability: 111.7 ± 1.1% for the first, 110 ± 1.7% for the second.

First: Cc1ccc(-c2cc(C(F)(F)F)nn2-c2ccc(S(N)(=O)=O)cc2)cc1 [Celecoxib]
Second: Cc1ccc(Nc2nccc(N(C)c3ccc4c(C)n(C)nc4c3)n2)cc1S(N)(=O)=O
The cell viability of the first is higher: 99.99 ± 0.53% for the first, 72.5 ± 0.73% for the second.

First: O=C1CCC(N2C(=O)c3ccccc3C2=O)C(=O)N1 (stereo not given) [Thalidomide]
Second: CCc1ccc(CCOc2ccc(CC3SC(=O)NC3=O)cc2)nc1 (stereo not given) [Pioglitazone]
The cell viability of the first is higher: 110 ± 6.2% for the first, 92.8 ± 5.5% for the second.

Going from `COc1cc2c(cc1O)CC[C@@H]1[C@@H]2CC[C@]2(C)[C@@H](O)CC[C@@H]12` [2-Methoxyestradiol (2-MeOE2)] to `CC[C@]1(O)C[C@@H]2CN(CCc3c([nH]c4ccccc34)[C@@](C(=O)OC)(c3cc4c(cc3OC)N(C)[C@H]3[C@@](O)(C(=O)OC)[C@H](OC(C)=O)[C@]5(CC)C=CCN6CC[C@]43[C@@H]65)C2)C1` [Vinblastine sulfate], the cell viability falls from 98 ± 4% to 43.6 ± 2.9%.

First: O=C1c2c(O)ccc(O)c2C(=O)c2c(NCCNCCO)ccc(NCCNCCO)c21 [Mitoxantrone 2HCl]
Second: Nc1nc2n[nH]nc2c(=O)[nH]1 [Azaguanine-8]
The cell viability of the first is lower: 2.67 ± 1.1% for the first, 55.8 ± 6.5% for the second.
